Reference: PubChem BioAssay AID1159580 (chemical genetic matrix, 2015)
About 2,000 (36%) of roughly 5,500 compounds were called active. Not shown: some 18% with an inconclusive outcome. Rule as the data show it: active = normalized growth mostly below about 0.91 (no sharp cut-off); inconclusive = no clear call, values can overlap the other calls; inactive = mostly above about 0.92. This is one part of the list.

Test: chemical genetic growth profiling, strain panel (AID 1159580);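 also: tested at 20 µM; growth read once vehicle control cultures reached saturation at 30 °C; 1 = growth at the plate median or of vehicle wells; lower values mean less growth of the strain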
Details: S. cerevisiae deletion strains, growth OD

Measured: normalized growth

CCOc1ccc(NC(=O)CC(C)O)cc1 (centres undefined)
inactive: locus YHR030C, strain SLT2, stronger effect = lower value 1.02 | locus YHR079C, strain IRE1, stronger effect = lower value 1.02 | locus YJL095W, strain BCK1, stronger effect = lower value 1.02 | locus YJR066W, strain TOR1, stronger effect = lower value 0.94 | locus YLR113W, strain HOG1, stronger effect = lower value 1.06 | locus YNL183C, strain NPR1, stronger effect = lower value 0.939 | locus YOR231W, strain MKK1, stronger effect = lower value 1.01 | locus YPL256C, strain CLN2, stronger effect = lower value 1.01

O=C(Cc1ccccc1)NO
inactive: locus YAL021C, strain ccr4, stronger effect = lower value 0.981 | locus YAL026C, strain drs2, stronger effect = lower value 0.983 | locus YAL030W, strain snc1, stronger effect = lower value 0.995 | locus YBL061C, strain skt5, stronger effect = lower value 0.957 | locus YBR009C, strain hhf1, stronger effect = lower value 0.993 | locus YBR023C, strain chs3, stronger effect = lower value 0.978 | locus YBR171W, strain sec66, stronger effect = lower value 0.96 | locus YBR231C, strain swc5, stronger effect = lower value 0.974 | locus YBR279W, strain paf1, stronger effect = lower value 0.976 | locus YCL011C, strain gbp2, stronger effect = lower value 0.978 | locus YCL016C, strain dcc1, stronger effect = lower value 0.96 | locus YCL061C, strain MRC1, stronger effect = lower value 0.975 | locus YCL069W, strain vba3, stronger effect = lower value 0.979 | locus YCR088W, strain abp1, stronger effect = lower value 0.978 | locus YDL005C, strain med2, stronger effect = lower value 0.956 | locus YDL040C, strain nat1, stronger effect = lower value 0.975 | locus YDR001C, strain nth1, stronger effect = lower value 0.972 | locus YDR069C, strain doa4, stronger effect = lower value 0.953 | locus YDR137W, strain rgp1, stronger effect = lower value 0.976 | locus YDR159W, strain sac3, stronger effect = lower value 0.964 | locus YDR195W, strain ref2 0.953 | locus YDR297W, strain sur2, stronger effect = lower value 0.987 | locus YDR334W, strain swr1, stronger effect = lower value 1.01 | locus YDR335W, strain msn5, stronger effect = lower value 0.982 | locus YDR392W, strain spt3, stronger effect = lower value 0.993 | locus YEL003W, strain gim4, stronger effect = lower value 0.974 | locus YEL037C, strain rad23, stronger effect = lower value 0.962 | locus YEL061C, strain CIN8 (second series), stronger effect = lower value 0.989 | locus YER015W, strain faa2, stronger effect = lower value 0.98 | locus YER016W, strain bim1, stronger effect = lower value 0.982 | locus YER111C, strain swi4, stronger effect = lower value 0.985 | locus YER155C, strain BEM2 (second series), stronger effect = lower value 0.925 | locus YFR010W, strain ubp6, stronger effect = lower value 0.983 | locus YGL167C, strain pmr1, stronger effect = lower value 0.969 | locus YGL173C, strain kem1, stronger effect = lower value 0.979 | locus YGL227W, strain vid30, stronger effect = lower value 0.961 | locus YGL240W, strain doc1, stronger effect = lower value 0.995 | locus YGL253W, strain hxk2, stronger effect = lower value 0.962 | locus YHR013C, strain ard1, stronger effect = lower value 0.944 | locus YHR027C, strain rpn1, stronger effect = lower value 0.974 | locus YHR142W, strain chs7, stronger effect = lower value 0.917 | locus YJL092W, strain hpr5, stronger effect = lower value 0.99 | locus YJL095W, strain BCK1 (second series), stronger effect = lower value 0.96 | locus YJL115W, strain asf1, stronger effect = lower value 0.961 | locus YJL129C, strain trk1, stronger effect = lower value 0.954 | locus YJL154C, strain vps35, stronger effect = lower value 0.989 | locus YJL164C, strain tpk1, stronger effect = lower value 0.977 | locus YJL166W, strain qcr8, stronger effect = lower value 0.966 | locus YKL160W, strain elf1, stronger effect = lower value 0.944 | locus YKR026C, strain gcn3, stronger effect = lower value 0.973 | locus YKR091W, strain srl3, stronger effect = lower value 0.973 | locus YLL001W, strain dnm1, stronger effect = lower value 0.98 | locus YLL026W, stronger effect = lower value 0.97 | locus YLL041C, strain sdh2, stronger effect = lower value 0.976 | locus YLR027C, strain aat2, stronger effect = lower value 0.973 | locus YLR221C, strain rsa3, stronger effect = lower value 0.992 | locus YLR258W, strain gsy2, stronger effect = lower value 0.973 | locus YLR262C, strain YPT6 (second series), stronger effect = lower value 0.978 | locus YLR320W, strain mms22, stronger effect = lower value 0.952 | locus YLR342W, strain FKS1, stronger effect = lower value 0.98 | locus YLR357W, strain rsc2, stronger effect = lower value 0.938 | locus YLR370C, strain arc18, stronger effect = lower value 0.981 | locus YLR384C, strain iki3, stronger effect = lower value 0.961 | locus YML120C, strain ndi1, stronger effect = lower value 0.981 | locus YMR058W, strain fet3, stronger effect = lower value 0.984 | locus YMR125W, strain sto1, stronger effect = lower value 0.963 | locus YMR129W, stronger effect = lower value 0.973 | locus YMR205C, strain PFK2, stronger effect = lower value 0.992 | locus YMR231W, strain pep5, stronger effect = lower value 0.975 | locus YNL071W, strain lat1, stronger effect = lower value 0.965 | locus YNL209W, strain ssb2, stronger effect = lower value 0.984 | locus YNL248C, strain rpa49, stronger effect = lower value 0.95 | locus YNL322C, strain KRE1 (second series), stronger effect = lower value 0.949 | locus YNR049C, strain mso1, stronger effect = lower value 0.983 | locus YOR001W, strain rrp6, stronger effect = lower value 1 | locus YOR070C, strain gyp1, stronger effect = lower value 0.98 | locus YOR080W, strain dia2, stronger effect = lower value 0.94 | locus YOR083W, strain WHI5, stronger effect = lower value 0.928 | locus YOR106W, strain vam3, stronger effect = lower value 0.939 | locus YOR265W, strain rbl2, stronger effect = lower value 0.976 | locus YOR270C, strain vph1, stronger effect = lower value 0.936 | locus YOR290C, strain snf2, stronger effect = lower value 0.969 | locus YPL051W, strain arl3, stronger effect = lower value 0.972 | locus YPL078C, strain atp4, stronger effect = lower value 0.97 | locus YPL106C, strain sse1, stronger effect = lower value 0.949 | locus YPL240C, strain hsp82, stronger effect = lower value 0.963
